# Data published in paper PMC12136788.
# Substitutions are numbered along the chain they refer to. The full ranking holds about 24,000 sequences; the median of “enrichment r” is about 0.99, and the highest 2% start at about 3.7. The sample as a whole holds a higher share of the highest values than the screen did.
# T1: UNK ZnF1-3 (human, UniProt Q9C0B0 31-174)
# T1 sequence: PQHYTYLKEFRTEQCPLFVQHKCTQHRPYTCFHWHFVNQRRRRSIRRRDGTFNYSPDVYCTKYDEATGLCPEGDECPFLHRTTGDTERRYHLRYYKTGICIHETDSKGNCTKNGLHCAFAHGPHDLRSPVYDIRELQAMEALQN
# B1: chr1:163117127:163117128:-_ENSG00000143248_ENST00000313961|hu_hu|motif|central (ssRNA)
# RNA: GGGAGUUCUACAGUCCGACGAUCGCAGGGUUAUUAUGGAGGAAAUAACUCACAGGAUGAUUUCAUAGCCUGGCUAAAUUACGGCUUGAUUAACUCCUGAUAAAACUCAGAGCGCACAAAGCGAGGCAGAGAAUCCUUUUCCAUCAACAGAGGAUUGAGCAUCA
# B2: chr7:140404665:140404666:+_ENSG00000090266_ENST00000247866|hu_hu|hu_hu_hu_mus_False|28_98 (ssRNA)
# RNA: GGGAGUUCUACAGUCCGACGAUCUGCUCCUACUCGUAGGCUGAGUCUACAGUGUCAGUCCUCGUCAUCAGGAGGGAUUCCCAGUUCUUCAUCUGUCCACUGUGAAGGAUCAGGAUAUGAAAAGUGACCCAGCACAGCAUCCGACAACAGAGGAUUGAGCAUCA
# B3: chr9:34402745:34402746:-_ENSG00000164970_ENST00000297620|hu_hu|motif|central (ssRNA)
# RNA: GGGAGUUCUACAGUCCGACGAUCGGGGACGACCAGCCUUGUUCGGGCCAUGACAUUGUUCUUCUUGGGUUGCUGGUUGACAGGGCGGCCCAUGCUGCCAUUCUUCAGGGAGCCCUUCCGGGCCAGCUCCCGCUGCUUCUCCUCCAACAGAGGAUUGAGCAUCA
# B4: chr2:153237265:153237266:-_ENSMUSG00000061411_ENSMUST00000109784|mus_mus|mus_mus_mus_hu_False|1_108 (ssRNA)
# RNA: GGGAGUUCUACAGUCCGACGAUCAAAAAAAAGAAAAAAAAAGUGUCCUUGUGCCCAAAGUCUCAGGUGCUUGGAGUGUGGCUAGAAACAGCUCUUUUGGAUCCCACCUCUUUCAAAAACAAAAUGUACCAACUGGUAGGCAGGCAACAGAGGAUUGAGCAUCA
# B5: chr2:153237265:153237266:-_ENSMUSG00000061411_ENSMUST00000109784|mus_mus|mus_mus_mus_hu_False|98_98 (ssRNA)
# RNA: B4 RNA with G32A, A37G, A137G, G138A, C140G, A141C, G142A
# B6: chr2:153237265:153237266:-_ENSMUSG00000061411_ENSMUST00000109784|mus_mus|mus_mus_mus_hu_False|1_98 (ssRNA)
# RNA: B4 RNA with G32A, A37G
# Target: T1, UNK ZnF1-3
# Test: nsRBNS (natural sequence RNA bind-n-seq); RBNS binding buffer (assumed for nsRBNS): 25 mM Tris pH 7.5, 150 mM KCl, 3 mM MgCl2, 0.01% Triton X-100, 500 ug/ml BSA, 20 U/ml SUPERase-In, 4 C; UNK is unkempt and MSI1 is Musashi-1; names of the RNAs are library labels; protein concentration not given here; high values mean tight binding
row,Binder,binding signal
1,B1,1.52 enrichment R
2,B2,0.773 enrichment R
3,B3,0.859 enrichment R
4,B4,4.2 enrichment R
5,B5,3.61 enrichment R
6,B6,4.8 enrichment R
